A short description of assay [1]: ATG_E_Box_CIS: Attagene CIS-FACTORIAL HepG2 Assay for human Enhancer Box (E-box) (AID 2282936). Particulars: HepG2 E-box cis-reporter transcription, actives raise or lower the signal. A digest of the protocol: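 Measured 24 h post-dosing in HepG2 cells transfected with multiple cis-regulated reporter units, signal being reporter mRNA induction detected by fluorescent RT-PCR with capillary electrophoresis; gain or loss fitted against DMSO.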

Assay [2] is described as follows: ATG_M_61_CIS: Attagene CIS-FACTORIAL HepG2 Assay for M61 Transcription Factor (Internal Marker) (AID 2282937). The note with it: HepG2 Attagene CIS-FACTORIAL M61 internal marker reporter; actives raise or lower the signal. In a few lines:
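HepG2 cells transiently transfected with multiplexed cis-promoter reporter units reporting endogenous transcription factor activity, measured 24 h after dosing. Reporter mRNA quantified by RT-PCR and capillary electrophoresis; bidirectional fit against DMSO baseline.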

Assay [3] can be described thus: ATG_EGR_CIS: Attagene CIS-FACTORIAL HepG2 Assay for human Early Growth Response 1 (EGR1) (AID 2282938). Particulars: HepG2 Attagene CIS-FACTORIAL EGR reporter mRNA; actives raise or lower the signal. A digest of the protocol:
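HepG2 cells transiently transfected with cis-element-driven multiplexed reporter units, dosed for 24 h. EGR1-element reporter mRNA quantified by RT-PCR, 6-FAM labelling, HpaI digestion and capillary electrophoresis; bidirectional fit versus DMSO.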

A short description of assay [4]: ATG_M_19_CIS: Attagene CIS-FACTORIAL HepG2 Assay for M19 Transcription Factor (Internal Marker) (AID 2282939). The note with it: HepG2 Attagene CIS-FACTORIAL M19 internal marker reporter; actives raise or lower the signal. In a few lines:
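Readout: fluorescent reporter-transcript fragments by capillary electrophoresis after RT-PCR. Human HepG2 liver cells carried transfected MRTU constructs reporting endogenous transcription-factor activity; exposure 24 h. Gain or loss of signal fitted relative to DMSO.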

Assay [5] in a line: ATG_ERE_CIS: Attagene CIS-FACTORIAL HepG2 Assay for Estrogen Response Element (ERE) (AID 2282940). The note with it: HepG2 ERE cis-reporter, Attagene RNA transcript; actives raise or lower the signal. A digest of the protocol: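 Readout: reporter mRNA induction by RT-PCR, FAM-labelled primer extension, HpaI digestion and capillary electrophoresis, 24 h after dosing transfected HepG2 cells. Endogenous transcription factors act on cis-element-regulated reporters. Gain or loss fitted against DMSO.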

Assay [6] is described as follows: ATG_Ets_CIS: Attagene CIS-FACTORIAL HepG2 Assay for human Erythroblast Transformation Specific (ETS) (AID 2282941). Particulars: HepG2 ETS cis-reporter transcription, actives raise or lower the signal. A digest of the protocol:
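RT-PCR/capillary electrophoresis fluorescence read-out of reporter mRNA; HepG2 transient multi-reporter transfection; 24 h compound exposure; gain or loss of signal fitted bidirectionally relative to DMSO.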

For assay [7], the target named is Hepatocyte nuclear factor 3-beta (Homo sapiens) (UniProt Q9Y261). In words: ATG_FoxA2_CIS: Attagene CIS-FACTORIAL HepG2 Assay for human Forkhead box A2 (FOXA2) (AID 2282942). The note with it: HepG2 cis-reporter transcription factor activity, 24 h; actives raise or lower the signal. A digest of the protocol:
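HepG2 transiently transfected with a multiplexed cis-promoter reporter library read endogenous FOXA2 activity. After 24 h compound exposure, reporter mRNA was quantified by RT-PCR, HpaI digestion and capillary electrophoresis. Bidirectional fit against DMSO.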

Assay [8] can be described thus: ATG_FoxO_CIS: Attagene CIS-FACTORIAL HepG2 Assay for human Forkhead box O (FoxO) (AID 2282943). The note with it: HepG2 Attagene cis-reporter, FoxO element, mRNA; actives raise or lower the signal. In a few lines:
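HepG2 cells transiently transfected with cis-promoter-driven multiple reporter transcription units; 24 h after chemical dosing, reporter mRNA quantified by RT-PCR, fluorescent primer extension, HpaI digestion and capillary electrophoresis. Bidirectional fitting versus DMSO baseline.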

Assay [9] is described as follows: ATG_GATA_CIS: Attagene CIS-FACTORIAL HepG2 Assay for human GATA Binding Protein (AID 2282944). The note with it: HepG2 GATA cis-element reporter, Attagene multiplex mRNA; actives raise or lower the signal. A digest of the protocol: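 Read-out: fluorescent reporter mRNA fragments resolved by capillary electrophoresis after RT-PCR. Human liver HepG2 cells carried transiently transfected cis-regulated reporter constructs; chemicals incubated 24 h; gain or loss of signal fitted relative to DMSO.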

The target in assay [10] is Bile acid receptor (Homo sapiens) (UniProt Q96RI1). Kind of assay: ATG_IR1_CIS: Attagene CIS-FACTORIAL HepG2 Assay for human Nuclear Receptor Subfamily 1 Group H Member 4 (NR1H4), IR1 submotif (AID 2282946). The note with it: IR1 reporter transcription, actives raise or lower the signal. A digest of the protocol: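 Readout: reporter transcript levels by RT-PCR with fluorescent capillary electrophoresis, from HepG2 cells transiently transfected with multiplexed cis-regulated reporters and dosed 24 h. Gain- or loss-of-signal fitted versus DMSO negative control.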
Bile acid receptor (Homo sapiens), sequence (Q96RI1 whole entry, looked up): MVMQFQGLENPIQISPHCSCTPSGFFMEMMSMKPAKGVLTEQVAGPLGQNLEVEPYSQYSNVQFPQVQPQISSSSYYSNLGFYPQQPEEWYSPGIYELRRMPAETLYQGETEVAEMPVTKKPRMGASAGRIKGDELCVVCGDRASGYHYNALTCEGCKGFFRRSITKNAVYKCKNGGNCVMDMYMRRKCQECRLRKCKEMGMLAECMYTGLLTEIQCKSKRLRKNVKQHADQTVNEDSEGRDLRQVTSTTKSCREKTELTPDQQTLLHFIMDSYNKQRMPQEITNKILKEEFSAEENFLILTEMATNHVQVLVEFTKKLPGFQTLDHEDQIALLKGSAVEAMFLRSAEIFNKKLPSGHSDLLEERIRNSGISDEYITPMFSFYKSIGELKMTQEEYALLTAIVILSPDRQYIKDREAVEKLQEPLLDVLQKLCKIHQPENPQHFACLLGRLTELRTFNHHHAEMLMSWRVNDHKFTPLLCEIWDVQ

A short description of assay [11]: ATG_ISRE_CIS: Attagene CIS-FACTORIAL HepG2 Assay for human Interferon Regulatory Factor 1 (IRF1) binding to an Interferon-Stimulated Response Element (ISRE) (AID 2282948). The note with it: HepG2 ISRE cis-reporter (Attagene), mRNA transcription readout; actives raise or lower the signal. A digest of the protocol: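 Read-out: fluorescent RT-PCR products resolved by capillary electrophoresis, reporting endogenous transcription factor activity via ISRE-driven reporter mRNA in transfected HepG2 cells dosed for 24 h; gain or loss fitted relative to DMSO.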

Assay [12] can be described thus: ATG_M_32_CIS: Attagene CIS-FACTORIAL HepG2 Assay for M32 Transcription Factor (Internal Marker) (AID 2282949).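 Also: background control marker of the multiplexed CIS panel rather than a real target.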 Particulars: HepG2 Attagene cis-factorial M32 reporter, mRNA; actives raise or lower the signal. A digest of the protocol:
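Using DMSO as baseline, bidirectional curve fits were applied to reporter mRNA signals. These came from transiently transfected HepG2 cells exposed for 24 h, with RNA analysed by RT-PCR, FAM primer extension, HpaI digestion and CE.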

Assay [13] can be described thus: ATG_M_06_CIS: Attagene CIS-FACTORIAL HepG2 Assay for M06 Transcription Factor (Internal Marker) (AID 2282950). The note with it: HepG2 Attagene CIS-FACTORIAL M06 internal marker reporter; actives raise or lower the signal. A digest of the protocol:
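Terse: HepG2, transient MRTU transfection (FuGene 6), 24 h dosing; total RNA, oligo(dT) RT, PCR, FAM label, HpaI cut, capillary electrophoresis; bidirectional fit vs DMSO baseline; background-control endpoint.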

For assay [14], the target named is Hepatocyte nuclear factor 6 (Homo sapiens) (UniProt Q9UBC0). Kind of assay: ATG_HNF6_CIS: Attagene CIS-FACTORIAL HepG2 Assay for human Hepatocyte Nuclear Factor 6 (HNF6) (AID 2282952). The note with it: HepG2 Attagene cis-factorial HNF6 reporter transcription; actives raise or lower the signal. In a few lines:
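Twenty-four-hour chemical treatment of reporter-transfected HepG2 cells precedes RNA isolation, DNase-treated reverse transcription and PCR of reporter sequences. Labelled fragments are sized by capillary electrophoresis and fitted bidirectionally versus DMSO.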

Assay [15] addresses Heat shock factor protein 1 (Homo sapiens) (UniProt Q00613). In words: ATG_HSE_CIS: Attagene CIS-FACTORIAL HepG2 Assay for human Heat Shock Transcription Factor 1 (HSE) (AID 2282953). Particulars: HepG2 HSE cis-reporter, Attagene RNA transcription; actives raise or lower the signal. In a few lines: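 Read-out: fluorescence of reporter-specific RT-PCR fragments separated by capillary electrophoresis. HepG2 carrying transfected cis-element reporter units; 24 h dosing; activity fitted in both directions relative to DMSO baseline.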

The nature of assay [16]: ATG_MRE_CIS: Attagene CIS-FACTORIAL HepG2 Assay for human Metal Responsive Element (MRE) (AID 2282954). The note with it: HepG2 MRE cis-reporter transcription, Attagene multiplex; actives raise or lower the signal. A digest of the protocol:
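Readout: capillary electrophoresis of 6-FAM-labelled, HpaI-digested RT-PCR reporter products. System: HepG2 cells carrying transient multiplexed cis reporters, dosed 24 h. Analysis: bidirectional fit, DMSO baseline.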

Assay [17] can be described thus: ATG_PBREM_CIS: Attagene CIS-FACTORIAL HepG2 Assay for human Phenobarbital-responsive Enhancer Module (PBREM) (AID 2282955). The note with it: HepG2 PBREM cis-reporter, Attagene multiplexed transcription; actives raise or lower the signal. In a few lines:
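HepG2 cells transiently transfected with multiple cis-regulated reporter units measure endogenous transcription factor activity; 24 h compound exposure. Reporter mRNA quantified by RT-PCR, fluorescent labelling, HpaI digestion and capillary electrophoresis; bidirectional fit versus DMSO.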

The nature of assay [18]: ATG_GLI_CIS: Attagene CIS-FACTORIAL HepG2 Assay for human Zinc Finger Protein GLI1 (AID 2282945). Particulars: HepG2, Attagene cis-factorial reporter mRNA, GLI element; actives raise or lower the signal. A digest of the protocol: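 HepG2 cells transiently transfected with cis-promoter multiplexed reporter units report endogenous transcription factor activity. After 24 h chemical exposure, reporter mRNA was quantified by RT-PCR, 6-FAM labelling, HpaI digestion and capillary electrophoresis, with bidirectional fitting against DMSO.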

Assay [19] has as its target Hypoxia-inducible factor 1-alpha (Homo sapiens) (UniProt Q16665). Kind of assay: ATG_HIF1a_CIS: Attagene CIS-FACTORIAL HepG2 Assay for human Hypoxia Inducible Factor 1 (HIF1A) (AID 2282951). The note with it: HepG2 Attagene cis-factorial HIF1a reporter transcription; actives raise or lower the signal. A digest of the protocol: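 HepG2 cells transiently transfected with multiple cis-regulated reporter transcription units measure endogenous transcription factor activity. After 24 h exposure, reporter mRNA is quantified by RT-PCR with 6-FAM labelling, HpaI digestion and capillary electrophoresis. Bidirectional fitting against DMSO.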

Assay [20] can be described thus: ATG_GRE_CIS: Attagene CIS-FACTORIAL HepG2 Assay for human Glucocorticoid Response Elements (GRE) (AID 2282947). Particulars: HepG2 GRE cis-reporter, Attagene multiplex mRNA; actives raise or lower the signal. In a few lines:
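HepG2, transient cis-reporter transfection, 24 h. Reporter mRNA: RT-PCR then CE, fluorescence. Fit both directions vs DMSO.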

The structures appear in SMILES notation. Activity calls are given as the source filed them. The calls were made as follows: active = hit-call score of the fitted dose curve at least 0.9, where 1 is the maximum; inactive = score below 0.9.

Hypoxia-inducible factor 1-alpha (Homo sapiens), sequence (Q16665 whole entry, looked up): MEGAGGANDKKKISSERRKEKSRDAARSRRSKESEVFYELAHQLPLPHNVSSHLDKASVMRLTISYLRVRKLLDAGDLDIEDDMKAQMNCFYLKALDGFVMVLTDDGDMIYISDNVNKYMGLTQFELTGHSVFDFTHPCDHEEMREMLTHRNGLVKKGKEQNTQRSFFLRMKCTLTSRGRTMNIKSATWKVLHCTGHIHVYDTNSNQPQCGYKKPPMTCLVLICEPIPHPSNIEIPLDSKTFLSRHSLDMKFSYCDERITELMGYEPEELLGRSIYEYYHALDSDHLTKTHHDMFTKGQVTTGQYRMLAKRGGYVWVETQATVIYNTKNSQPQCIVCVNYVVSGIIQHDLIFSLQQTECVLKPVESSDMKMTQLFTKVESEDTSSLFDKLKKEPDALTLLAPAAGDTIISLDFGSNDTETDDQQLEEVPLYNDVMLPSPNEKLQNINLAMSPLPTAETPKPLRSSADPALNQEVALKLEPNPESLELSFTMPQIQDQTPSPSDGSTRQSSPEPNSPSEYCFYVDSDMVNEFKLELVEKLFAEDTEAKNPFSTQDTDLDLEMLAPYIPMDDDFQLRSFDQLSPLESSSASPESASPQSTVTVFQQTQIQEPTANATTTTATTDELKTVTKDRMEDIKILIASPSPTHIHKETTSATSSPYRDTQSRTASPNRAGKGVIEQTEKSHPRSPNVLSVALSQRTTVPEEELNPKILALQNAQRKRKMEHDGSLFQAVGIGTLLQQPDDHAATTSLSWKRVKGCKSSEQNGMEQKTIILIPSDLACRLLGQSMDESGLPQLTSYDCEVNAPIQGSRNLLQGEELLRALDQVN
Heat shock factor protein 1 (Homo sapiens), sequence (Q00613 whole entry, looked up, the tested form may be a part): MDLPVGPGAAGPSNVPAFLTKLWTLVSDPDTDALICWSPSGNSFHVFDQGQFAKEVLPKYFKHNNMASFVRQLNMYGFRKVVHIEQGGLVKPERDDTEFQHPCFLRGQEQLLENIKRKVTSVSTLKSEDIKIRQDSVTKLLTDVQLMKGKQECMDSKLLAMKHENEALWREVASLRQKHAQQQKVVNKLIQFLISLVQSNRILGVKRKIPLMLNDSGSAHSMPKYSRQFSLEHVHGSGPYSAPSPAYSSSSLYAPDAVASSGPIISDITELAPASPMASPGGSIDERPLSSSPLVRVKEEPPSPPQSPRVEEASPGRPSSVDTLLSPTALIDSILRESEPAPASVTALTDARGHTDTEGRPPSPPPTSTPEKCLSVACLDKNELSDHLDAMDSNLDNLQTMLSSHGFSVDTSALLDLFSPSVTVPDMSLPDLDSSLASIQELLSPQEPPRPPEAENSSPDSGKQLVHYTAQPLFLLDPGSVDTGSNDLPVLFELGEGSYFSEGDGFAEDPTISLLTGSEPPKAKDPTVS
Hepatocyte nuclear factor 6 (Homo sapiens), sequence (Q9UBC0 whole entry, looked up, the tested form may be a part): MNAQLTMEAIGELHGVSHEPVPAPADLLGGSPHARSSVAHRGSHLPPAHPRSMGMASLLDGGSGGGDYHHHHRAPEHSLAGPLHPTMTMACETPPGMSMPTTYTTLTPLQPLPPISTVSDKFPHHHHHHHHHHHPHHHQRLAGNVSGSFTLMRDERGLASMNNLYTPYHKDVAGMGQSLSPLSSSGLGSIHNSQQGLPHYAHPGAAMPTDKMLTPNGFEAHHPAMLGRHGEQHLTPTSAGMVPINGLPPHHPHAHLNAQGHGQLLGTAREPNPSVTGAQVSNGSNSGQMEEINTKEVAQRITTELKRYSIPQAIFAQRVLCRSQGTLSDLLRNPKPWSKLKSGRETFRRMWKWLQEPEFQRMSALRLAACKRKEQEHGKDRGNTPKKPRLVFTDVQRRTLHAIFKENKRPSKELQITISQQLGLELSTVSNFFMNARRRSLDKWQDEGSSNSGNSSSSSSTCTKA
Hepatocyte nuclear factor 3-beta (Homo sapiens), sequence (Q9Y261 whole entry, looked up): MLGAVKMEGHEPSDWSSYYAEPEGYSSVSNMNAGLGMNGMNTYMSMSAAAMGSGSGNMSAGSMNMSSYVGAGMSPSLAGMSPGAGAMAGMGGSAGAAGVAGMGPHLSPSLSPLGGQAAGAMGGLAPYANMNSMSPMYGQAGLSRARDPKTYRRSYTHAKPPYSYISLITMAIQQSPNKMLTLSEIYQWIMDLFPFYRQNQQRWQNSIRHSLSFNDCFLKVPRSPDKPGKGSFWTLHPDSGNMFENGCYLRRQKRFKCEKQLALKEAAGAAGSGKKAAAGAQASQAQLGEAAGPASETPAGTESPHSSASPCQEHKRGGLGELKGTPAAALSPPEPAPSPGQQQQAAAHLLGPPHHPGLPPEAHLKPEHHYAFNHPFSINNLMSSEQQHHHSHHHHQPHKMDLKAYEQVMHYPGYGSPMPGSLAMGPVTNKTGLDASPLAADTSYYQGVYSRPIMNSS

On to `CC(C)OC(=O)C(C)(C)Oc1ccc(C(=O)c2ccc(Cl)cc2)cc1`, for which the result in assay [1], in assay [2], in [4], in assay [6], in [7] and in [8] was inactive. Further, the outcome in [9], in assay [10], in [12], in assay [13], in assay [14] and in [15] was inactive. Moreover, the result in assay [17] was inactive. Further, the AC50 (as a rule, the concentration at which the activity in the assay is half-maximal) in assay [3] was 38.4 µM (active); in assay [5] it was 27.7 µM (active); in [11], 49 µM (active); in assay [16], 43.6 µM (active).
As for `CC(C)(C)c1ccccc1`, the result in [1], in [2], in assay [3], in assay [4], in [6] and in [7] was inactive. Further, the molecule was called inactive in assay [8], in [9], in [18], in assay [11], in [12] and in assay [13]. The call in assay [19], in assay [14], in assay [15], in assay [16] and in assay [17] was inactive.
`C/C=C/C=C/C(=O)O`: the result in assay [1], in assay [2], in assay [3], in assay [4], in assay [6] and in assay [7] was inactive. In addition, the call in assay [8], in assay [9], in assay [18], in assay [11], in assay [12] and in assay [13] was inactive. The result in assay [19], in [14], in [15], in [16] and in assay [17] was inactive.
For `CC(=O)CC(c1ccccc1)c1c(O)c2ccccc2oc1=O` (stereo unspecified), the result in [1], in assay [2], in assay [3], in assay [4], in assay [6] and in assay [7] was inactive. In addition, the outcome in assay [8], in [9], in assay [18], in assay [11], in [12] and in assay [13] was inactive. In addition, the result in assay [19], in [14] and in assay [16] was inactive.
On to `C=CCCCCCCCCCCCC`, for which the result in assay [1], in [2], in assay [3], in assay [4], in [6] and in [7] was inactive. Besides, the result in assay [8], in assay [9], in [18], in assay [10], in assay [20] and in assay [11] was inactive. The result in [12], in assay [13], in [19], in assay [14], in assay [15] and in assay [16] was inactive. The outcome in assay [17] was inactive.
Turning to `CCC(C)N(C)C(=O)c1cc2ccccc2c(-c2ccccc2Cl)n1` (stereo unspecified), the result in [1], in [2], in [4], in [5], in assay [6] and in assay [7] was inactive. The result in [8], in assay [9], in [12], in [13] and in assay [14] was inactive. Besides, the AC50 is 62.5 µM (active) in assay [3], 89 µM (active) in [11], 101 µM (active) in assay [15] and 97.4 µM (active) in assay [16].
Turning to `CCCCC(CC)COC(=O)CCCCCCCC(=O)OCC(CC)CCCC` (stereo unspecified), the result in assay [1], in assay [2], in assay [3], in assay [4], in [6] and in assay [7] was inactive. For the same molecule, the outcome in [8], in [9], in assay [18], in assay [10], in assay [20] and in [11] was inactive. For the same molecule, the molecule was classed as inactive in assay [12], in [13], in assay [14], in assay [15], in [16] and in [17]. For the same molecule, the AC50 in assay [19] was 61.9 µM (active).
As to `OCC(CO)n1cnc(-c2ccc(F)cc2)c1-c1ccnc(Oc2ccccc2)n1`, the result in assay [1], in assay [2], in assay [3], in assay [4], in assay [5] and in assay [6] was inactive. In addition, the molecule was called inactive in assay [7], in [8], in assay [9], in [11], in assay [12] and in [13]. The outcome in assay [19], in [14], in [15], in assay [16] and in assay [17] was inactive.
